From PubChem BioAssay
The list is not random: actives were taken first. Their share in the collection is about 22%.
Measles CPE = protection of cells from measles virus; Measles virus-infected cells, CPE protection, absorbance; protection (pct of control), % at 4 µM; actives 1.5% (n = 140,000); AID 841; in the data active = protection mostly above about 24%, no sharp cut-off; inactive = mostly below about 26%
CYP2C19 activ = activators of human cytochrome P450 2C19. P33261. recombinant CYP2C19, luciferin-H EGE luminescence; stronger effect = higher value; 0 = fully inhibited enzyme, 1 = untreated enzyme. activation factor at 5 µM. 96,000 tested, under 10 active;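 active = activation factor of at least 2 at 5 µM in the primary screen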
Target sequence (P33261 whole entry, looked up): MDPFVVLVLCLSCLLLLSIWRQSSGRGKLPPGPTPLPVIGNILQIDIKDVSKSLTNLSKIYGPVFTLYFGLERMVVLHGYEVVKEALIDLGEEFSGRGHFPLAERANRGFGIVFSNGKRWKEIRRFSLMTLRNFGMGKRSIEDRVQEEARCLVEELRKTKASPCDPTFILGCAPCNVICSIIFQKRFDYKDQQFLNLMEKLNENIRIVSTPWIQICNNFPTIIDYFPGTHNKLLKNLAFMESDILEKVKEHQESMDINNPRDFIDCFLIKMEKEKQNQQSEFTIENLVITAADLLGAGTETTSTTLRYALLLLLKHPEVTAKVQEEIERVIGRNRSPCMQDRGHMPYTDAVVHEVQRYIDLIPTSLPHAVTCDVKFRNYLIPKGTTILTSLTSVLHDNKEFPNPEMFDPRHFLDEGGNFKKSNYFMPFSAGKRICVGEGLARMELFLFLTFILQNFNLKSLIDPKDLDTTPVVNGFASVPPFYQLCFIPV
CYP2C9 inhib = inhibitors of human CYP2C9 | P11712 | CYP2C9 Supersomes, luciferin-H conversion, luminescence | inhibition, % at 5 µM | actives 20% (n = 96,000);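 active = blocking of liver enzyme CYP2C9 beyond about 50% at 5 µM, limit read from the data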
CYP2C9 act = increases human cytochrome P450 2C9 activity; P11712; AID 1024; recombinant CYP2C9, luciferin-H conversion, luminescence; stronger effect = higher value; factor 1 = untreated enzyme, 0 = blocked; actives 1.4% (n = 96,000); activation factor at 5 µM;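 active = activation factor of 2 or more for CYP2C9 at a 5 µM dose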
CYP2C19 inhib = inhibitors of human CYP2C19 | P33261 | inhibition, % at 5 µM | actives 21% (n = 96,000) | CYP2C19 Supersomes, luciferin-H EGE luminescence, 30 min | AID 778;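 active = CYP2C19 inhibition above a set limit at 5 µM in the primary screen, cut at about 50% in these data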
Each line names hits and unclear results; the compound was inactive in the other large screens; ! = a repeat was not active.

NC1=NC(c2ccccc2Cl)n2c(nc3ccccc32)N1 (stereo not drawn)	none
CC1CCc2nn(CC(=O)N3CCc4ccccc43)cc2C1 (stereo not drawn)	none
COc1cccc(Cn2nnc(C(=O)Nc3ccc(C)cc3)c2N)c1	CYP2C9 act 2.1
O=C1C2C3CCCC3=C3CCCC3C2C(=O)N1c1ccc(Cl)cc1 (stereo not drawn)	CYP2C9 inhib 54, CYP2C19 inhib 75 (no result: Measles CPE)
CCOc1ccc(-c2[nH]ncc2Oc2ccccc2OCC)c(O)c1	CYP2C9 inhib 88, CYP2C19 inhib 90
COc1ccc(Cl)cc1N/C(N)=N/c1nc(CSc2ccc(C)cc2)cc(=O)[nH]1	CYP2C9 inhib 76.3, CYP2C19 inhib 52.1
C/C(N)=C(/C#N)C(=O)COC(=O)CC12CC3CC(CC(C3)C1)C2	CYP2C9 inhib 81, CYP2C19 inhib 78
CC(=O)Nc1ccc(S(=O)(=O)NC(=O)C23CC4CC(CC(C4)C2)C3)cc1	none
COCCNC(=O)Cc1cn(C)c2ccccc12	none
Cc1cccc(C(=O)NNC(=O)c2ccco2)c1	none (no result: CYP2C19 activ, CYP2C9 inhib, CYP2C9 act, CYP2C19 inhib)
Cc1ccc(C(=O)c2cc(C)sc2NC(=O)CN2CCN(C(=O)c3ccco3)CC2)cc1	none
C=CCOc1c(Cl)cc(CNc2ccc(N(C)C)cc2)cc1OC	CYP2C9 inhib 72, CYP2C19 inhib 96
CCc1ccc2oc(=O)cc(CN3CCOCC3)c2c1	CYP2C19 inhib 65
CN1CCN(CCCC(=O)c2ccc(C3CCCC3)cc2)CC1	none (no result: CYP2C19 activ, CYP2C9 inhib, CYP2C9 act, CYP2C19 inhib)
Cc1cccc(N2CCN(CC(=O)Nc3nccs3)CC2)c1C	CYP2C9 inhib 61.5, CYP2C19 inhib 82.1
COC(=O)C1CCN(S(=O)(=O)Cc2ccccc2)CC1	CYP2C19 inhib 63
O=C(NCC1CCCO1)C1c2ccccc2C(=O)N1C1CCCCCC1 (stereo not drawn)	none
CCc1cc2c3c(c(=O)oc2cc1O)CCCC3	CYP2C9 inhib 72.3, CYP2C19 inhib 62.3
CCOC(=O)c1cccc(NC(=O)CSc2nc3cccnc3n2C)c1	CYP2C19 inhib 58
COc1cc2cc(CN(Cc3cccs3)C(=S)Nc3ccc(C)cc3)c(=O)[nH]c2cc1OC	Measles CPE 30 (no result: CYP2C19 activ, CYP2C9 inhib, CYP2C9 act, CYP2C19 inhib)
c1c2c(cc3sc(N4CCOCC4)nc13)OCCO2	CYP2C19 inhib 87.3
COC(=O)c1ccc(CSc2ncnc3sc(C)c(C)c23)o1	none
CN(C)c1cccc(C(=O)OCc2cc(=O)oc3cc(O)ccc23)c1	CYP2C9 inhib 78.8, CYP2C19 inhib 57.4
O=C(NCCCn1ccnc1)/C(=C\c1cccnc1)NC(=O)c1cccc(Br)c1	none (no result: CYP2C19 activ, CYP2C9 inhib, CYP2C9 act, CYP2C19 inhib)
CCCc1[nH]nc2c1C1(CCOC1C)C(C#N)=C(N)O2 (stereo not drawn)	none
Oc1ccc(-c2cccc(-c3ccc(O)cc3)n2)cc1	CYP2C9 inhib 61.3
COc1cccc(N2CC(C(=O)Nc3nnc(SCc4cccnc4)s3)CC2=O)c1 (stereo not drawn)	none (no result: CYP2C19 activ, CYP2C9 inhib, CYP2C9 act, CYP2C19 inhib)
Cc1snc(SCC(=O)N/N=C(\N)COc2ccc(F)cc2)c1C#N	none
CC1(C(=O)NCc2ccccn2)C=CCN1C(=O)c1ccccc1 (stereo not drawn)	none (no result: CYP2C19 activ, CYP2C9 inhib, CYP2C9 act, CYP2C19 inhib)
CCOC(=O)C(Cc1ccccc1)NC(=O)Cn1nnc(-c2ccccc2)n1 (stereo not drawn)	none
Cc1ccc(NC(=S)N/C(=N/S(=O)(=O)c2ccccc2)c2ccccc2)cc1	CYP2C9 inhib 82.3
Cc1ccccc1-n1nc(C)c2cc(C(=O)NCc3cccnc3)sc21	CYP2C9 inhib 54.9
COc1ccc(NC(=O)C2CCCN2S(=O)(=O)c2ccc(C)cc2)cc1 (stereo not drawn)	CYP2C9 inhib 74.7, CYP2C19 inhib 73.6
Cc1cc(S(=O)(=O)N2CCN(c3ccc(F)cc3)CC2)c(C)s1	none
COc1ccc(S(=O)(=O)N(Cc2ccc(OC)c(OC)c2)Cc2ccco2)cc1	CYP2C19 inhib 59
Nc1nnc(SCC(=O)N2CCc3ccccc32)n1-c1ccccc1	none
CCOC(=O)c1cc2sc(C)cc2n1CC(=O)N1CCc2ccccc21	none
CC(C)Oc1ccc(S(=O)(=O)N(C(C)C)C(C)C)cn1	none (no result: CYP2C19 activ, CYP2C9 inhib, CYP2C9 act, CYP2C19 inhib)
C/C(=N\OC(=O)c1ccc(Cl)cc1)c1sc(-c2ccccc2)nc1C	none
CC1CCc2nc(NC(=O)c3ccc(S(=O)(=O)N4CCCc5ccccc54)cc3)sc2C1 (stereo not drawn)	CYP2C9 inhib 54.3
Fc1ccc2c(c1)C(c1ccncc1)=NNC(c1cccnc1)=N2	CYP2C9 inhib 54, CYP2C19 inhib 51
Cc1ccc(NC(=O)C(=O)NCc2ccc(/C=C(/C#N)C(=O)NCc3cccnc3)o2)cc1C	none (no result: CYP2C19 activ, CYP2C9 inhib, CYP2C9 act, CYP2C19 inhib)
COCCn1c(SCC(=O)c2ccc3c(c2)OCCO3)nnc1C(C)C	none
Cc1ccc(C(=O)NCc2ccco2)cc1S(=O)(=O)Nc1cccc(C)c1C	none
O=C(c1cc(-c2cccnc2)nc2ccccc12)N1CCCc2ccccc21	none (no result: CYP2C19 activ, CYP2C9 inhib, CYP2C9 act, CYP2C19 inhib)
CC1CCCCN1Cc1c(O)ccc2c(=O)c(-c3nc4ccccc4s3)c(N)oc12 (stereo not drawn)	none (no result: CYP2C19 activ, CYP2C9 inhib, CYP2C9 act, CYP2C19 inhib)
O=S(=O)(Nc1cccc(-c2nc3cccnc3s2)c1)c1ccc2c(c1)OCCO2	CYP2C9 inhib 85
Clc1ccc(CNC23CN4CN(CN(C4)C2)C3)c(Cl)c1	none (no result: CYP2C19 activ, CYP2C9 inhib, CYP2C9 act, CYP2C19 inhib)
COc1cc(C2NC(=O)CS2)cc(OC)c1OC (stereo not drawn)	none (no result: CYP2C19 activ, CYP2C9 inhib, CYP2C9 act, CYP2C19 inhib)
CCN(C1CCCCC1)S(=O)(=O)c1cc(C)ccc1OC	CYP2C9 inhib 94, CYP2C19 inhib 86
Clc1ccc(-n2ncc3c(NCCN4CCOCC4)ncnc32)cc1	none
COc1ccc(-c2noc(CSc3nc(N)c(-c4ccccc4)c(=O)[nH]3)n2)cc1	CYP2C9 inhib 70, CYP2C19 inhib 76
CCSC1=C(C#N)C2(CCCCC2)C(C#N)=C(N)N1	CYP2C9 inhib 84.2, CYP2C19 inhib 58.9
COC(=O)C1=C(C)Nc2nnnn2C1c1ccc(Cl)cc1Cl (stereo not drawn)	CYP2C19 inhib 56
CC(NC(=O)c1nn(C)c(=O)c2ccccc12)c1ccc(F)cc1 (stereo not drawn)	CYP2C9 inhib 64.4
Cc1cc2oc(C(=O)NCc3ccc4c(c3)OCO4)c(C)c2cc1C	CYP2C9 inhib 55
O=C(Nc1nc2ccccc2s1)c1ccc(OCC2CCCO2)cc1 (stereo not drawn)	none (no result: CYP2C19 activ, CYP2C9 inhib, CYP2C9 act, CYP2C19 inhib)
O=C(CN(Cc1ccc(F)cc1)S(=O)(=O)c1ccccc1)N1CCCCC1	CYP2C19 inhib 65
CCN(CC)S(=O)(=O)c1cccc(C(=O)Nc2nc3cc4c(cc3s2)OCCO4)c1	CYP2C9 inhib 67
Cc1ccc(NC2=Nc3ccccc3CS2)cc1	CYP2C19 inhib 51.2
CCOC(=O)Nc1ccc2c(c1)Sc1ccccc1N2C(=O)CCN1CCOCC1	CYP2C19 inhib 60.5
CCNC(=O)NC(=O)C(C)Sc1ccc2c(c1)OCCO2 (stereo not drawn)	CYP2C19 inhib 52.8
CC1=C(C(=O)OC(C)C)C(c2cccs2)N2C(=O)CCSC2=N1 (stereo not drawn)	CYP2C19 inhib 51
CSc1nc2ccc(N3C(=O)C4CCCCC4C3=O)cc2s1 (stereo not drawn)	none
